# The list is not random: actives were taken first. Their share in the collection is about 19%.
# KB-V1 cytotox: qHTS assay for MDR1-selective chemotherapeutics: Primary screen using the drug-selected MDR subline cells KB-V1. KB-V1 MDR cells viability, CellTiter-Glo, 72 h. Potency, µM (doses to about 46.1 µM), usual class: cytotoxic. actives 3.4% (n = 400,000). AID 1347076, 2019; note: nearly all actives have a fitted effect of over 60% in size
#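 Potencies derive from concentration-effect curves fitted to normalized luminescence (CellTiter-Glo) of KB-V1 cells treated for 72 h at 37 degrees C in phenol-red-free DMEM containing 10% FBS.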
# KB-3-1 tox: qHTS assay for MDR1-selective chemotherapeutics: Primary screen using the parental adenocarcinoma cell KB-3-1; KB-3-1 viability, CellTiter-Glo ATP luminescence, 72 h; Potency, µM (series often up to 46.1 µM), hits mostly cytotoxic; actives 1.4% (n = 400,000); note: nearly all actives have a fitted effect of over 60% in size
#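 KB-3-1 parental drug-naive adenocarcinoma cells in DMEM/10% FBS, incubated 72 h at 37 C with pin-transferred compounds across a concentration series. Viability by CellTiter-Glo luminescence; concentration-response curves fitted after normalization.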
# DT40 TDP1 no CPT: qHTS for Inhibitors of human tyrosyl-DNA phosphodiesterase 1 (TDP1): qHTS in cells in absence of CPT | DT40 Tdp1-/- hTDP1 cells, no CPT, ATP luminescence, 48 h | Potency, µM (titrated, usually from 46.2 µM), for the others: at the highest dose activity change, negative = growth inhibition, actives largely listed as inhibitors | actives 15% (n = 420,000) | AID 686978, 2013; note: nearly all actives have a fitted effect of over 55% in size
#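 Readout: luminescence from CellTiter-Glo after 30 min in the dark at RT. Cells: DT40 Tdp1-/- with stable hTDP1, 400/well. Exposure: compounds alone, ≥48 hr, 37 °C.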
# DT40 TDP1 CPT: qHTS for Inhibitors of human tyrosyl-DNA phosphodiesterase 1 (TDP1): qHTS in cells in presence of CPT; chicken DT40 Tdp1-/-;hTDP1 cells + 20 nM CPT, ATP luminescence, 48 h; Potency, µM (series often up to 46.2 µM), for inactives: top-dose activity change, negative = growth inhibition, usual class: inhibitors; actives 12% (n = 420,000); AID 686979, 2013; note: nearly all actives have a fitted effect of over 55% in size
#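 Chicken DT40 Tdp1-/- cells complemented with human TDP1, 400 cells/well, exposed to compounds plus 20 nM camptothecin for at least 48 h at 37 C; viability read as ATP content by CellTiter-Glo luminescence.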
# HT1080-NT tox: qHTS for induction of synthetic lethality in tumor cells producing 2HG: qHTS for the HT-1080-NT fibrosarcoma cell line; HT-1080-NT fibrosarcoma viability, CellTiter-Glo ATP luminescence, 48 h; Potency, µM (titrated, usually from 46.1 µM), inactives show top-dose activity, negative = less viability, most hits filed as cytotoxic; actives 1.6% (n = 360,000); AID 686970, 2013;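 note: NT is the 2HG producing partner of a matched IDH1 knockdown line; 0% = DMSO-treated cells and -100% = media-only wells without cells; nearly all actives have a fitted effect of over 55% in size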
#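 Read-out is CellTiter-Glo luminescence after 10 minutes at room temperature, following 48 hours' compound treatment of HT-1080-NT cells (750 cells/well, RPMI, 5% FBS, 37 degrees C).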
# HT1080 IDH1KD tx: qHTS for induction of synthetic lethality in tumor cells producing 2HG: qHTS for the HT-1080-IDH1KD cell line. HT-1080 IDH1 knockdown viability, ATP luminescence, 48 h. Potency, µM (highest dose often 46.1 µM), without a hit: at the highest dose activity, negative = toxicity, actives largely listed as cytotoxic. actives 2% (n = 360,000). AID 686971, 2013;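 note: 0% = DMSO wells and -100% = cell-free medium wells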
#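 HT-1080-IDH1KD cells (IDH1 knocked down), 750/well in RPMI with 5% FBS, treated with compound 48 h at 37 degrees C. Viability by CellTiter-Glo luminescence, normalised to DMSO and no-cell wells; concentration-response curves classed.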
# The depositor's hits bear a star; i = inactive; ? = inconclusive; . = no result given; [ ] = another dose, or the depositor's remark. Calls come from the whole dose curve; as a rule, active = well fitted curve in the direction sought with a large enough effect; inconclusive = small, poorly fitted or top-dose-only effect, or another doubt; inactive = no such curve, though single readings can be large; an effect the other way counts as inactive or inconclusive. Unless noted, % is set by controls: 0 for no effect and ±100 for the full control effect; potency is the fitted concentration of half-maximal effect.
SMILES,KB-V1 cytotox,KB-3-1 tox,DT40 TDP1 no CPT,DT40 TDP1 CPT,HT1080-NT tox,HT1080 IDH1KD tx
Cc1ccc(Cl)cc1N1CCN(C(=O)CCn2c(=O)c3cccn3c3cccnc32)CC1,.,.,6.5µM*,9.2µM*,.,.
COc1cc2cc(C(c3nnnn3C(C)(C)C)N3CCc4ccccc4C3)c(=O)[nH]c2cc1OC (stereo not drawn),?,i,?,18µM*,-26%,?
CC(C)c1ccc(NC(=O)[C@H]2O[C@@H]3OC(C)(C)O[C@@H]3[C@H]3OC(C)(C)O[C@H]32)cc1,?,i,21µM*,5.2µM*,.,.
COc1ccc(-c2cc(C(=O)N3CCc4c(cnc(C)c4CNC(=O)c4ccsc4)C3)[nH]n2)cc1,.,.,-2%,-1%[9.04 µM],.,.
Fc1ccc(Nc2ccnc(Nc3ccc(F)cc3)n2)cc1,15µM*,i,18µM*,16µM*,?,?
O=C(Nc1ccc2c(c1)OCO2)c1noc2c1CCCC2,?,i,-25%,8%,-4%,-18%
CCOc1cc(-c2c(C#N)c(N)nc3c2CCCC3C)ccc1O (stereo not drawn),18µM*,?,?,9.2µM*,?,?
COc1ccccc1N(CC(=O)N/N=C/c1ccc(OCC(=O)NCc2ccco2)cc1)S(=O)(=O)c1ccc(C)cc1,i,i,13µM*,?,?,?
C/C(N)=C(/C#N)C(=O)CSc1cc(Cl)ccc1Cl,?,i,?,-3%,1%,-5%
O=C1CN(C(=O)c2ccc(S(=O)(=O)N3CCCC3)cc2)C(c2ccccc2)c2cc(Br)ccc2N1 (stereo not drawn),i,?,?,15µM*,.,.
O=[N+]([O-])c1ccc(/C=N/Nc2ccc3ccccc3c2)o1,i,i,-30%,?,?,?
COc1ccc(SCCN2CC[C@@H](O)CCC2=O)cc1,i,i,-20%,?,-1%,-3%
COc1cc(NS(=O)(=O)c2ccc3[nH]c4c(c3c2)CCCC4)cc(OC)c1OC,?,0.065µM*,0.58µM*,0.92µM*,.,.
CC(C)c1ccc(NC(=O)Cn2c(=O)n(Cc3nc(-c4ccccc4)no3)c(=O)c3cc4c(cc32)OCO4)cc1,i,i,?,?,.,.
CNC(=S)N/N=C/c1ccccc1Cl,i,i,?,?,3%,6%
CCc1ccc(NC(=O)C2=C(C)C(=O)OC23CCCCC3)cc1,.,.,16µM*,16µM*,.,.
CC(/C=N/n1cnnc1)=C\c1ccccc1,1.8µM*,5.2µM*,-8%,-14%,12%,16%
Cc1ccccc1NC(=O)CN1C(=O)CCn2nc(-c3cccn3C)cc21,i,i,-5%,-2%,.,.
Cc1ccc(CNCCCn2cnc(C(=O)Nc3ccc(C)c(C)c3)n2)o1,i,i,-23%,-1%,4%,3%
Cc1ccc(CCNC(=O)Cn2ncc3c(=O)oc4ccccc4c32)cc1,?,i,-17%,1%,.,.
COc1ccc(Nc2nc(-c3cccs3)nc3ccccc23)c(OC)c1,?,?,13µM*,16µM*,-24%,-26%
CCCCN1C(=N)N([C@@H](C)CN2CCC[C@H]2CN2C(N)=NC[C@H]2CC(C)C)C[C@H]1Cc1ccccc1,i,i,?,16µM*,5%,-4%
CN(CC1CCCO1)S(=O)(=O)c1ccc(C(=O)Nc2nc3cc4c(cc3s2)OCO4)cc1 (stereo not drawn),i,i,10µM*,7.3µM*,4%,-12%
CCOc1ccc(C(c2c(O)cc(C)n(CCOC)c2=O)N2CCC(C)CC2)cc1 (stereo not drawn),.,.,-2%,5%,.,.
C/C(=C\C(=S)Nc1ccccc1)Nc1ccc2ccccc2c1,i,i,?,18µM*,3%,1%
SMILES,KB-V1 cytotox,KB-3-1 tox,DT40 TDP1 no CPT,DT40 TDP1 CPT,HT1080-NT tox,HT1080 IDH1KD tx
C#CCN(C(=O)C1CCC(=O)N(CCc2cccc(F)c2)C1)C1CCCCC1 (stereo not drawn),?,i,6.5µM*,18µM*,4%,-3%
Cn1nnnc1SCC(=O)N(C1CCCCC1)C1CCCCC1,i,i,18µM*,16µM*,2%,-6%
CSc1ccc(CNC(=O)c2cc3cc(S(=O)(=O)N4CCCCC4)ccc3n2C)cc1,.,.,?,-20%,.,.
Cc1ccccc1CN1C(=O)c2ccccc2Sc2ccc(C(=O)N3CCCC3)cc21,.,.,16µM*,21µM*,.,.
C[C@H]1CN(C2CCCCC2)C(=O)[C@@H]1CC(=O)Nc1ccccc1,?,i,-29%,-5%,17%,9%
COC(=O)C1=C(C(=O)OC)C2C=CC1C1C(OC(C)=O)C(OC(C)=O)C21 (stereo not drawn),i,i,-19%,-21%,5%,7%
N#CCSc1nnc(COc2cccc3ccccc23)n1-c1cccc(Cl)c1,?,i,21µM*,?,?,?
Cc1cc(C(=O)Nc2cnc3ccccc3c2)ccc1[N+](=O)[O-],i,i,-2%,6%,17%,11%
CC(OC(=O)c1ccco1)C(=O)Nc1nc(-c2ccccc2)cs1 (stereo not drawn),i,i,16µM*,?,0%,0%
COc1ccc(N2CC(C(=O)N/N=C/c3cccs3)CC2=O)cc1 (stereo not drawn),i,i,7%,-15%,6%,4%
CCOC(=O)C1CCN(c2cc3c(cc2NC(=O)c2ccc(Cl)cc2)n(C)c(=O)n3C)CC1,i,i,2.6µM*,8.2µM*,.,.
C[C@@]12C(=O)N(c3cccc(Cl)c3)C(=O)N1[C@@H]1c3ccccc3OC[C@@H]1[C@H]2c1ccccc1,i,i,?,?,-9%,0%
NS(=O)(=O)c1ccc(N=C2C(=O)Nc3ccccc32)cc1,i,i,-18%,-15%,0%,2%
COc1ccc2cc(C(=O)c3ccccc3)c(=O)oc2c1,i,i,-9%,-21%,11%,0%
O=C(O)C1C=CCC(C(=O)O)C1 (stereo not drawn),i,i,16%,12%,5%,6%
